Laboratory results: PubChem BioAssay
For some of these results: Entries with a potency or affinity are not part of this list. Calls of active or inactive are those of the source. Unless noted, no rule for the calls is given here.

Legend:
[1] = antimalarial activity against Dd2 strain (AID 2302;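 active = growth inhibition above 50% at the single 2 µM test dose, taken to imply half-maximal potency below 2 µM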;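 also: 0% = DMSO untreated growth and 100% = chloroquine plus artemisinin killed control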); conditions: P. falciparum Dd2 in RBCs, LDH growth readout, 72 h; at 2 µM; stronger effect = higher value
[2] = HepG2 cytotoxicity, primary screen, cytotoxicity control for P. falciparum antimalarial project, cell-based, ATP luminescence (AID 2303;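 active = inhibition above 50%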;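 also: 0% = DMSO wells and 100% = digitonin-killed cells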); conditions: HepG2 viability, 24-48 h, at 10 µM, stronger effect = higher value
[3] = target: L-lactate dehydrogenase (Plasmodium falciparum (isolate CDC / Honduras)) (UniProt Q27743); experiment: PfLDH activity inhibition – cell lysate, 3D7 strain, counter-screen for P. falciparum growth inhibition project (AID 2304);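 also: 0% = vehicle and 100% = reference inhibitor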; conditions: P. falciparum 3D7 crude extract, LDH APAD/NBT absorbance; at 2 µM; stronger effect = higher value
[4] = inhibition of 3D7 malaria parasite growth – strain 3D7 (AID 2306);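 also: 0% = DMSO wells and 100% = chloroquine plus artemisinin control wells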; conditions: P. falciparum 3D7 erythrocytic growth, LDH absorbance, 72 h; at 2 µM; stronger effect = higher value
[5] = target: Calcium-dependent protein kinase 1 (Plasmodium falciparum (isolate 3D7)) (UniProt P62344); experiment: PfCDPK1 kinase inhibitors, biochemical, TCAMS library (AID 1159585; cut-off not given, nearly all actives have IC50 up to about 0.98 µM;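 also: inhibitors leave more ATP so luminescence rises with inhibition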); conditions: recombinant PfCDPK1, Kinase-Glo ATP depletion luminescence
[6] = target: Plasmodium falciparum protein kinase 6 (PK6, PF3D7_1337100) (UniProt Q8IDW1); experiment: PfPK6 kinase inhibitors, biochemical, TCAMS library (AID 1159586); conditions: recombinant PfPK6, Kinase-Glo ATP depletion luminescence
[7] = target: Protein kinase 7 (PK7), Plasmodium falciparum 3D7 (PF3D7_0213400) (UniProt Q7YTF7); experiment: inhibition of Plasmodium PK7 catalytic activity – biochemical, TCAMS antimalarial set, Kinase-Glo luminescence (AID 1159587); conditions: recombinant PfPK7, Kinase-Glo ATP depletion luminescence
[8] = target: Calcium-dependent protein kinase 4 (Plasmodium falciparum (isolate 3D7)) (UniProt Q8IBS5); experiment: PfCDPK4 kinase inhibitors, biochemical, TCAMS library (AID 1159588; cut-off not given, nearly all actives have IC50 up to about 0.91 µM); conditions: recombinant PfCDPK4, Kinase-Glo ATP depletion luminescence
Calcium-dependent protein kinase 4 (Plasmodium falciparum (isolate 3D7)), sequence (Q8IBS5 whole entry, looked up): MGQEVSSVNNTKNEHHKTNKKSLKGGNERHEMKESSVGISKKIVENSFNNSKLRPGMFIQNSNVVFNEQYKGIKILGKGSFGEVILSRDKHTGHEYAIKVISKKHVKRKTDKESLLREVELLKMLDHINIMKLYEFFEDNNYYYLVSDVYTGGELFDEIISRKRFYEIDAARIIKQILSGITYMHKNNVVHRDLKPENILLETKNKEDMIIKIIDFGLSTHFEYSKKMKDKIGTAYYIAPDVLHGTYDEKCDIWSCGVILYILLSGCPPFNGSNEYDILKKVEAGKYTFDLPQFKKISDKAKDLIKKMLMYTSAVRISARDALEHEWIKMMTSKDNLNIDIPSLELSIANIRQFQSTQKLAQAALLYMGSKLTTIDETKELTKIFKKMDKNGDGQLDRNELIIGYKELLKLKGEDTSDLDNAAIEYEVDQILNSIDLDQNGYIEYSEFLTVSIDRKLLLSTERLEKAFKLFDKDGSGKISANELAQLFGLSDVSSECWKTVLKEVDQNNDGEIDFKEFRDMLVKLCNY

Plasmodium falciparum protein kinase 6 (PK6, PF3D7_1337100), sequence (Q8IDW1 1-305): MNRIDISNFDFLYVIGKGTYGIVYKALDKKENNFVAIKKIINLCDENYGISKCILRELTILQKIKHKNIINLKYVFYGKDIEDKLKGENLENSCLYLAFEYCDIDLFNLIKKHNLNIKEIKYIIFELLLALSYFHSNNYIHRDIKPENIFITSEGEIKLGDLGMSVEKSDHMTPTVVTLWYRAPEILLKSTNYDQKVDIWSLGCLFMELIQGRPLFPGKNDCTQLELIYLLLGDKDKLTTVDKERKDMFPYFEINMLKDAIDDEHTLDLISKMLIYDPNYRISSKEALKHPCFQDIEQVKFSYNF
Calcium-dependent protein kinase 1 (Plasmodium falciparum (isolate 3D7)), sequence (P62344 whole entry, looked up): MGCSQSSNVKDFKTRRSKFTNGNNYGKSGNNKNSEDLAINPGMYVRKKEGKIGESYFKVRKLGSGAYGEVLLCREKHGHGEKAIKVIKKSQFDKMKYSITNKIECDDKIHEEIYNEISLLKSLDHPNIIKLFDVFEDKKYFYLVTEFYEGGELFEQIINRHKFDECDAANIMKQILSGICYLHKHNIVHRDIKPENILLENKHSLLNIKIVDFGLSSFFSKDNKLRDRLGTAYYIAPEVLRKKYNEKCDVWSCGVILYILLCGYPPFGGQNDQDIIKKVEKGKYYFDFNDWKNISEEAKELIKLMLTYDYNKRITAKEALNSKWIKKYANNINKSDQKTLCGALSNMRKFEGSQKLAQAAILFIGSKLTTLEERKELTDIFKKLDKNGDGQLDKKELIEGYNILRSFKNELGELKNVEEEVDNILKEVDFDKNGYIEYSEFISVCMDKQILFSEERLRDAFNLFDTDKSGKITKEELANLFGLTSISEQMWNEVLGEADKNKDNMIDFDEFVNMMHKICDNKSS
L-lactate dehydrogenase (Plasmodium falciparum (isolate CDC / Honduras)), sequence (Q27743 whole entry, looked up): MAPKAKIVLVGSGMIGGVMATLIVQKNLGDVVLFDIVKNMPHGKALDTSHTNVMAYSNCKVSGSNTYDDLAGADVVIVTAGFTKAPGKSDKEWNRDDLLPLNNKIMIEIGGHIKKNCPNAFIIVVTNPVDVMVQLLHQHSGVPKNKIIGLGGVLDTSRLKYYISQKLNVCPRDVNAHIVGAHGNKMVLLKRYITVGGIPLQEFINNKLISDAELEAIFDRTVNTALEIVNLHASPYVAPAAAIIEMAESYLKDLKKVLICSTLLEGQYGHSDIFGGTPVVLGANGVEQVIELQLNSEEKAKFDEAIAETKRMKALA
Protein kinase 7 (PK7), Plasmodium falciparum 3D7 (PF3D7_0213400), sequence (Q7YTF7 1-343): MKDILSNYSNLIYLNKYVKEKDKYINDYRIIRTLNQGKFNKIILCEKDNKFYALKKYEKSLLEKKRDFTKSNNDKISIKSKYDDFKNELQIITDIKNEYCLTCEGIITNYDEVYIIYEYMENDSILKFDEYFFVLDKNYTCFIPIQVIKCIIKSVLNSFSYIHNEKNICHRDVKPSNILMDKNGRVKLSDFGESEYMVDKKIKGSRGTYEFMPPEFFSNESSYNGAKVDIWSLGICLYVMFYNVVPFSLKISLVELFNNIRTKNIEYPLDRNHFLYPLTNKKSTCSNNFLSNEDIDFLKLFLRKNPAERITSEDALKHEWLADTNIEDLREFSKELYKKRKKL

Cc1cccc(CCCNC(=O)CN(c2cccc(C(F)(F)F)c2)S(=O)(=O)c2ccc(C(F)(F)F)cc2)c1
inactive: inhibition [2] 9% | inhibition [3] 5% | outcome [5] | outcome [6] | outcome [7] | outcome [8]
active: growth inhibition [1] 94% | growth inhibition [4] 96%

CCN(CC)C(=O)C1CCCN(c2cc(C)nc(Nc3ccc(Cl)cc3)n2)C1 (stereo not drawn)
active: growth inhibition [1] 64% | growth inhibition [4] 94%
inactive: inhibition [2] 13% | inhibition [3] 1% | outcome [5] | outcome [6] | outcome [7] | outcome [8]

Clc1cccc(CNc2nc(NCCc3cnc[nH]3)nc(NC3CCCCC3)n2)c1
active: growth inhibition [4] 98%
inactive: growth inhibition [1] 0% | inhibition [2] 17% | inhibition [3] 5% | outcome [5] | outcome [6] | outcome [7] | outcome [8]

CCN(CC)CCCCOc1ccc2c(c1)C(=O)c1cc(OCCCCN(CC)CC)ccc1-2
active: growth inhibition [4] 102%
inactive: growth inhibition [1] 44% | inhibition [2] 24% | inhibition [3] -6% | outcome [5] | outcome [6] | outcome [7] | outcome [8]

CCn1c(Sc2ccc(C#N)c([N+](=O)[O-])c2)nnc1-c1ccc(OC)cc1
active: growth inhibition [1] 94% | growth inhibition [4] 98%
inactive: inhibition [2] -8% | inhibition [3] 2% | outcome [5] | outcome [6] | outcome [7] | outcome [8]

COc1ccc(CN2CCC(NCc3cccc(-n4ccnc4)c3)CC2)cc1
inactive: inhibition [2] 10% | inhibition [3] -5% | outcome [5] | outcome [6] | outcome [7] | outcome [8]
active: growth inhibition [1] 93% | growth inhibition [4] 100%

CCCC(C)Nc1nc(C)cc(N[C@@H](Cc2ccccc2)C(=O)NCCc2ccccc2)n1 (stereo partly drawn)
inactive: inhibition [2] 11% | inhibition [3] -3% | outcome [5] | outcome [6] | outcome [7] | outcome [8]
active: growth inhibition [1] 68% | growth inhibition [4] 97%

Cc1cc(-c2cccc(CNC3CCN(C)CC3)c2)ccc1S(=O)(=O)NC1CCC1
active: growth inhibition [1] 96% | growth inhibition [4] 101%
inactive: inhibition [2] 33% | inhibition [3] 3% | outcome [5] | outcome [6] | outcome [7] | outcome [8]

NC(=O)c1ccc(NCC(=O)Nc2cccc(-c3cccc(-c4nc5ccccc5[nH]4)c3)c2)cc1
active: growth inhibition [4] 99%
inactive: growth inhibition [1] 30% | inhibition [2] 9% | inhibition [3] -3% | outcome [5] | outcome [6] | outcome [7] | outcome [8]

Cc1cccc2[nH]c(-c3cccc(-c4ccc(NC(=O)C(C)CN5CCN(C)CC5)cc4)c3)nc12 (stereo not drawn)
active: growth inhibition [1] 100% | growth inhibition [4] 99%
inactive: inhibition [2] 7% | inhibition [3] -6% | outcome [5] | outcome [6] | outcome [7] | outcome [8]

CCCCCC(C)N=C(Nc1ccc([N+](=O)[O-])cc1O)Nc1ccccc1Br (stereo not drawn)
active: growth inhibition [1] 98% | growth inhibition [4] 99%
inactive: inhibition [2] -1% | inhibition [3] 5% | outcome [5] | outcome [6] | outcome [7] | outcome [8]

CCOC(=O)c1ccc(N2CCN(c3cc(C)ccc3C)CC2)c(NC(=O)Nc2ccc(Cl)c(Cl)c2)c1
inactive: growth inhibition [1] 42% | inhibition [2] 7% | inhibition [3] -2% | outcome [5] | outcome [6] | outcome [7] | outcome [8]
active: growth inhibition [4] 100%

O=C(NCc1ccc(Cl)c(Cl)c1)c1cc(CNC2CCNCC2)ccc1O
inactive: growth inhibition [1] 2% | inhibition [2] 2% | inhibition [3] 4% | outcome [5] | outcome [6] | outcome [7] | outcome [8]
active: growth inhibition [4] 82%

CC(C)N1CCN(CCCCNc2c3ccccc3nc3ccccc23)CC1
inactive: growth inhibition [1] -4% | inhibition [2] 38% | inhibition [3] -6% | outcome [5] | outcome [6] | outcome [7] | outcome [8]
active: growth inhibition [4] 100%

CCCCOc1ccc(-c2nc3ccccc3[nH]2)cc1
active: growth inhibition [1] 82% | growth inhibition [4] 86%
inactive: inhibition [2] 21% | inhibition [3] -1% | outcome [5] | outcome [6] | outcome [7] | outcome [8]

COc1ccc(C#Cc2ccc(-c3c(C)[nH]c(C)c(Cl)c3=O)cc2)cc1
active: growth inhibition [1] 97% | growth inhibition [4] 97%
inactive: inhibition [2] -6% | inhibition [3] 2% | outcome [5] | outcome [6] | outcome [7] | outcome [8]

CC(=O)Nc1nc(C(=O)Nc2cccc(-c3cccc(-c4nc5ccc(F)cc5[nH]4)c3)c2)cs1
active: growth inhibition [1] 100% | growth inhibition [4] 101%
inactive: inhibition [2] 39% | inhibition [3] -2% | outcome [5] | outcome [6] | outcome [7] | outcome [8]

CC(C)c1ccc(NC(=O)c2ccc(C(=O)NC3CCN(Cc4ccccc4)CC3)cc2)cc1
active: growth inhibition [4] 88%
inactive: growth inhibition [1] 7% | inhibition [2] 30% | inhibition [3] -3% | outcome [5] | outcome [6] | outcome [7] | outcome [8]

COc1cc2nc(N3CCC(CNC(=O)c4ccc(-c5ccc(C(F)(F)F)cc5)cc4)CC3)nc(N)c2cc1OC
inactive: inhibition [3] 3% | outcome [5] | outcome [6] | outcome [7] | outcome [8]
active: growth inhibition [1] 100% | inhibition [2] 94% | growth inhibition [4] 100%

Oc1ccc(CCNc2nc(NCc3ccccc3-c3ccccc3)nc(N3CCCNCC3)n2)cc1
inactive: growth inhibition [1] 20% | inhibition [2] 26% | inhibition [3] -5% | outcome [5] | outcome [6] | outcome [7] | outcome [8]
active: growth inhibition [4] 95%

O=C(Nc1ccc(Cl)cc1)Nc1cccc(-c2cccc(-c3nc4ccc(C(F)(F)F)cc4[nH]3)c2)c1
active: growth inhibition [1] 97% | inhibition [2] 87% | growth inhibition [4] 99%
inactive: inhibition [3] 1% | outcome [5] | outcome [6] | outcome [7] | outcome [8]

COc1cc(C(=O)Nc2cccc(-c3nc4ccccc4[nH]3)c2)ccc1OC(C)=O
inactive: growth inhibition [1] 37% | inhibition [2] 16% | inhibition [3] -4% | outcome [5] | outcome [6] | outcome [7] | outcome [8]
active: growth inhibition [4] 83%

CCOc1cc(C(=O)NC2CCN(Cc3ccccc3)CC2)ccc1-c1nc2cc(Cl)c(F)cc2[nH]1
inactive: inhibition [2] 13% | inhibition [3] 4% | outcome [5] | outcome [6] | outcome [7] | outcome [8]
active: growth inhibition [1] 51% | growth inhibition [4] 101%

Cc1ccc2nc(Cl)c3cc(C(=O)NCCCN4CCCC4)sc3c2c1
active: growth inhibition [4] 89%
inactive: growth inhibition [1] 40% | inhibition [2] 26% | inhibition [3] 0% | outcome [5] | outcome [6] | outcome [7] | outcome [8]

O=c1cc(NCCCCNCc2cccc(Br)c2)[nH]c2ccccc12
active: growth inhibition [4] 98%
inactive: growth inhibition [1] 19% | inhibition [2] -1% | inhibition [3] 0% | outcome [5] | outcome [6] | outcome [7] | outcome [8]

CCN1CCN(c2ccc(NC(=O)c3cc4c(C)nn(-c5ccccc5)c4s3)cc2C)CC1
active: growth inhibition [1] 81% | growth inhibition [4] 101%
inactive: inhibition [2] 32% | inhibition [3] 5% | outcome [5] | outcome [6] | outcome [7] | outcome [8]

Cc1[nH]c(C)c(-c2ccc(OCc3cc(F)cc(F)c3)nc2)c(=O)c1Br
active: growth inhibition [1] 97% | growth inhibition [4] 98%
inactive: inhibition [2] 37% | inhibition [3] -7% | outcome [5] | outcome [6] | outcome [7] | outcome [8]

O=c1cc(NCCCNC2CCc3ccc(Cl)cc32)[nH]c2ccccc12 (stereo not drawn)
inactive: growth inhibition [1] 39% | inhibition [2] -2% | inhibition [3] 3% | outcome [5] | outcome [6] | outcome [7] | outcome [8]
active: growth inhibition [4] 92%

O=C(NCCc1ccccc1)N(Cc1ccccc1-c1cccc(CNCCc2ccccc2)c1)C1CCN(Cc2ccccc2)CC1
inactive: inhibition [3] 4% | outcome [5] | outcome [6] | outcome [7] | outcome [8]
active: growth inhibition [1] 88% | inhibition [2] 100% | growth inhibition [4] 100%

COC(=O)c1cc(OC2CCOC2=O)cc2c1OC(C)(C)O2 (stereo not drawn)
inactive: growth inhibition [1] -1% | inhibition [2] 6% | inhibition [3] 2% | outcome [5] | outcome [6] | outcome [7] | outcome [8]
active: growth inhibition [4] 97%

Cc1ccc(Cn2c(N3CCC(C(=O)NCc4ccccn4)CC3)nc3ccccc32)cc1
inactive: inhibition [2] -8% | inhibition [3] 8% | outcome [5] | outcome [6] | outcome [7] | outcome [8]
active: growth inhibition [1] 99% | growth inhibition [4] 100%

CCNc1cc(C)nc(Nc2ccc(NS(=O)(=O)c3cc(OC)ccc3OC)cc2)n1
inactive: growth inhibition [1] 36% | inhibition [3] -1% | outcome [5] | outcome [6] | outcome [7] | outcome [8]
active: inhibition [2] 56% | growth inhibition [4] 100%

O=C(Nc1cccc(-c2nc3ccccc3[nH]2)c1)c1cccc(NC(=O)c2ccco2)c1
active: growth inhibition [4] 91%
inactive: growth inhibition [1] 45% | inhibition [2] 9% | inhibition [3] 0% | outcome [5] | outcome [6] | outcome [7] | outcome [8]

CC1CCN(CCCNc2ccc(C(=O)Nc3ccc(C(F)(F)F)cc3)cc2[N+](=O)[O-])CC1
active: growth inhibition [1] 100% | inhibition [2] 62% | growth inhibition [4] 101%
inactive: inhibition [3] -3% | outcome [5] | outcome [6] | outcome [7] | outcome [8]

Cc1ccc(S(=O)(=O)n2cc(-c3ccnc(N)c3)c3cc(Br)cnc32)cc1
inactive: growth inhibition [1] 31% | inhibition [2] 8% | inhibition [3] 1% | outcome [5] | outcome [6] | outcome [7] | outcome [8]
active: growth inhibition [4] 98%

CN=C(Nc1c(Cl)cccc1Cl)N(C)C
active: growth inhibition [4] 98%
inactive: growth inhibition [1] 1% | inhibition [2] -12% | inhibition [3] -1% | outcome [5] | outcome [6] | outcome [7] | outcome [8]

CN(C)CCNCc1ncsc1-c1ccc2c(Nc3ccc(F)cc3Cl)ccnc2c1
inactive: inhibition [2] -1% | inhibition [3] 0% | outcome [5] | outcome [6] | outcome [7] | outcome [8]
active: growth inhibition [1] 95% | growth inhibition [4] 100%

CC(=O)c1c[nH]c(C(=O)Nc2ccc(-c3cn4ccccc4n3)cc2)c1
active: growth inhibition [1] 95% | growth inhibition [4] 98%
inactive: inhibition [2] 20% | inhibition [3] 4% | outcome [5] | outcome [6] | outcome [7] | outcome [8]

O=C(Nc1cccc(-c2cccc(CN3CCCC3)c2)c1)c1cccc(Cl)c1
active: growth inhibition [4] 89%
inactive: growth inhibition [1] 30% | inhibition [2] 44% | inhibition [3] -2% | outcome [5] | outcome [6] | outcome [7] | outcome [8]

Cc1cc(=O)[nH]c(/N=C(/N)NOCCCc2ccccc2)n1
active: growth inhibition [4] 100%
inactive: growth inhibition [1] 4% | inhibition [2] -4% | inhibition [3] 3% | outcome [5] | outcome [6] | outcome [7] | outcome [8]

CN1CCN(Cc2c(O)ccc3c(=O)c(Oc4ccc(C(C)(C)C)cc4)c(C(F)(F)F)oc23)CC1
active: growth inhibition [1] 88% | growth inhibition [4] 99%
inactive: inhibition [2] -13% | inhibition [3] 4% | outcome [5] | outcome [6] | outcome [7] | outcome [8]
